HCMV antiviral: blocks human cytomegalovirus replication; 410,000 tested, 4.5% active; HFF cells, HCMV-luciferase reporter, 72 h; hits give low values; AID 1259415; activity change, negative = inhibition, % at 57.5 µM; in the data active = activity change below about -60%; inconclusive = no clear call, values can overlap the other calls; inactive = above about -39%; note: % is set by controls: 0 for no effect and ±100 for the full control effect
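Two-dose cell screen: HFF monolayers treated with compounds and infected with luciferase-expressing HCMV at 1 PFU/cell, 72 h at 37C, then lysed for luciferase measurement.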
Pf growth 48h: inhibits P. falciparum growth in the first generation, 48 h | Potency, µM (doses to about 28.7 µM), without a hit: at the highest dose activity change, negative = inhibition, most hits filed as inhibitors | AID 504832 | P. falciparum luciferase growth in erythrocytes, 48 h | 310,000 tested, 5.9% active; note: potency is the fitted concentration of half-maximal effect; % is set by controls: 0 for no effect and ±100 for the full control effect
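Here the parasites carry a stable luciferase gene and grow inside erythrocytes in Albumax-based RPMI medium with compound for one erythrocytic cycle. Activity is scored as loss of luminescent signal.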
Pf growth 96h: P. falciparum growth inhibition at 96 hour, primary screen for plastid delayed-death inhibitors; AID 504834; Potency, µM (highest dose often 28.7 µM), for inactives: at the highest dose activity change, negative = inhibition, hits mostly inhibitors; 320,000 tested, 6.9% active; P. falciparum luciferase reporter growth, 96 h; note: potency is the fitted concentration of half-maximal effect; % is set by controls: 0 for no effect and ±100 for the full control effect
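Erythrocytes infected with luciferase-expressing P. falciparum were dispensed at 2% hematocrit and 0.05% parasitemia (final), then incubated with compounds 96 hours at 37 C in 5% CO2. Luminescence after detection reagent addition reported growth.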
Sm TGR inh: blocks Schistosoma mansoni thioredoxin glutathione reductase; AID 485364; 360,000 tested, 3% active; Potency, µM (titrated, usually from 114 µM), without a hit: top-dose activity change, negative = inhibition, most hits filed as inhibitors; Q962Y6; purified TGR, DTNB reduction, TNB absorbance 405 nm; note: potency is the fitted concentration of half-maximal effect; % is set by controls: 0 for no effect and ±100 for the full control effect; nearly all actives have a fitted effect of over 60% in size
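TGR 20 nM + NADPH 100 uM (dispensed conc.), cpd preinc 15 min RT; start with NADPH (500 uM addition) then DTNB (15 mM addition). Kinetic TNB absorbance, 405 nm filter. Four-parameter Hill fit across titration.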
SARS PLpro yeast: SARS-CoV PLP inhibition in yeast. S. cerevisiae expressing SARS-CoV PLpro, growth rescue. 330,000 tested, 0.19% active. Potency, µM (series often up to 32.9 µM), inactives show top-dose activity, positive = growth rescue, actives largely listed as activators; calls by dose curve; note: potency is the fitted concentration of half-maximal effect; 0% is about no effect; nearly all actives have a fitted effect of over 55% in size
HCV inhibitor: inhibitors of hepatitis C virus infection. Huh7.5.1 HCVcc-Cre infection, luciferase reporter, 44 h. 340,000 tested, 3.4% active. AID 651820. Potency, µM (doses to about 41.8 µM), for the others: at the highest dose activity change, negative = inhibition, most hits filed as inhibitors; note: potency is the fitted concentration of half-maximal effect; % is set by controls: 0 for no effect and ±100 for the full control effect
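Cells seeded at 1,000/well and cultured 4 h, then compounds added followed by HCVcc-Cre virus (~0.5 moi). After 44 h further culture, luciferase substrate was added, plates held 15 min at room temperature, and luminescence read for 15 sec.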
The depositor's hits bear a star; [ ] = dose if it differs, or a comment. Most compounds without a hit are left out; they make up all but 15% or so of the library. Unless noted, calls come from the whole dose curve; as a rule, active = well fitted curve in the direction sought with a large enough effect; inconclusive = small, poorly fitted or top-dose-only effect, or another doubt; inactive = no such curve, though single readings can be large; an effect the other way counts as inactive or inconclusive.

How did COc1ccc(-n2c(SCC(N)=O)nnc2-c2ccc(NS(=O)(=O)c3ccc(C)cc3)cc2)cc1 do in these assays?
HCMV antiviral: -25; Pf growth 96h: 10µM*; Sm TGR inh: -3%; SARS PLpro yeast: -9%; HCV inhibitor: 10%

What do the screens show for `Cc1cc(C(=O)COC(=O)c2cccc(O)c2)c(C)n1C1CC1`?
HCMV antiviral: 13; Pf growth 48h: 164%; Pf growth 96h: 282%; Sm TGR inh: -7%; SARS PLpro yeast: -3%; HCV inhibitor: inconclusive

Results for CC1CCCCN1C(=O)Cn1c(=O)n(-c2ccc(Cl)cc2)c(=O)c2c3c(sc21)CCC3 (stereo not drawn) ?
HCMV antiviral: -16; Sm TGR inh: 3%

What do the screens show for `COc1ccc(C2(c3ccc(OC)cc3)NC(=O)N(CC(=O)N3CCOCC3)C2=O)cc1`?
HCMV antiviral: -9; Pf growth 48h: 0%; Pf growth 96h: 5%; Sm TGR inh: -4%; SARS PLpro yeast: 2%; HCV inhibitor: 3%

Results for CN(c1ccccc1C(=O)O)S(=O)(=O)c1ccc2[nH]c(=O)oc2c1 ?
HCMV antiviral: 13; Pf growth 48h: 41%; Pf growth 96h: 7%; Sm TGR inh: -2%; SARS PLpro yeast: -8%

Results for Cc1ccc2occ(/C=N/NC(=O)c3ccncc3)c(=O)c2c1 ?
HCMV antiviral: -31; Pf growth 48h: 10%; Pf growth 96h: 3.7µM*; Sm TGR inh: -16%; SARS PLpro yeast: 7%; HCV inhibitor: 5%

Results for Cc1cccc2sc(N(CCN3CCOCC3)C(=O)CCS(=O)(=O)c3ccccc3)nc12 ?
HCMV antiviral: 4; Pf growth 48h: 6%; Pf growth 96h: 3%; Sm TGR inh: 45µM*; SARS PLpro yeast: 6%; HCV inhibitor: 2%

How did Cc1ccc2oc(=O)c3cnn(CC(=O)N4CCc5ccccc5C4)c3c2c1 do in these assays?
HCMV antiviral: -4; Pf growth 96h: 2.6µM*; Sm TGR inh: 2%; SARS PLpro yeast: 5%; HCV inhibitor: 24%

How did CCc1ccc([C@@H]2C[C@H]3[C@@H](CN2S(=O)(=O)c2ccc(C)cc2)C(=O)C[C@@H](c2ccc(C)cc2)N3S(=O)(=O)c2ccc(C)cc2)cc1 do in these assays?
HCMV antiviral: -15

Results for COc1ccc(Nc2c3c(nc4ccc(NC(=O)/C=C/c5cccc(OC)c5OC)cc24)CCCC3)cc1OC ?
HCMV antiviral: -97*; Sm TGR inh: 1%

Results for CC(=O)N=Cc1c(C)c(C#N)c(=O)n(C)c1O ?
HCMV antiviral: 14; Pf growth 48h: 15%; Pf growth 96h: 44%; Sm TGR inh: -21%; SARS PLpro yeast: -2%; HCV inhibitor: 15%

What do the screens show for `CC(S)C(=O)NCC(=O)O` (stereo not drawn)?
Pf growth 48h: -11%; Pf growth 96h: -28%

What do the screens show for `CC(=O)N1CCc2c(sc(NC(=O)C3CCCN3S(=O)(=O)c3cccs3)c2C(N)=O)C1` (stereo not drawn)?
HCMV antiviral: -7; Pf growth 48h: inconclusive; Pf growth 96h: inconclusive; Sm TGR inh: 0%; SARS PLpro yeast: -1%; HCV inhibitor: -17%

Results for CCN(CC)CC(C)(C)C(=O)/C=C/c1ccc(/C=C/C(=O)C(C)(C)CN(CC)CC)cc1 ?
HCMV antiviral: 1; HCV inhibitor: 2.2µM*

How did O=C(c1ccc2c(c1)OCO2)N1C[C@H]2[C@@H](c3ccccc31)[C@H](CO)N2C(=O)CC1CC1 do in these assays?
HCMV antiviral: -6

How did CCN(CC(=O)Nc1c(C(=O)OC)[nH]c2ccc(Cl)cc12)c1ccc2c(c1)OCO2 do in these assays?
HCMV antiviral: -20; Pf growth 48h: 13µM*; Pf growth 96h: inconclusive; Sm TGR inh: 0%; SARS PLpro yeast: -8%; HCV inhibitor: 11µM*

What do the screens show for `CC(C)Oc1ccc(CNC(=O)c2cccc(NC(=O)c3nsc4ccccc34)c2)cc1`?
HCMV antiviral: 2; Sm TGR inh: 9%

What do the screens show for `CCCCc1nc(NCCNC(=O)c2ccco2)c(C#N)c2c1CSC(C)(C)C2`?
HCMV antiviral: 16; Pf growth 48h: 8.3µM*; Sm TGR inh: 1%; SARS PLpro yeast: -8%; HCV inhibitor: 11µM*

How did O=C(CNc1cccc(C(F)(F)F)c1)N/N=C/c1cccc(Br)c1 do in these assays?
HCMV antiviral: -73*; Pf growth 48h: 9%; Pf growth 96h: 8%; Sm TGR inh: -2%; SARS PLpro yeast: 23%; HCV inhibitor: inconclusive

What do the screens show for `Nc1c(N(C(=O)Nc2ccc(Cl)c(Cl)c2)C2CCCC2)c(=O)[nH]c(=O)n1Cc1ccccc1`?
HCMV antiviral: -12; Pf growth 48h: -23%; Sm TGR inh: 2%; SARS PLpro yeast: 3%; HCV inhibitor: 11µM*

What do the screens show for `CC#CC(=O)N[C@H]1CC[C@@]23CCCN2C(=O)CCC[C@H]3[C@H]1Cc1ccccc1`?
HCMV antiviral: -14

Results for CC1(C(=O)NS(=O)(=O)c2ccc3ccccc3c2)CCN1C(=O)Cc1ccc(Cl)cc1Cl (stereo not drawn) ?
HCMV antiviral: 4

What do the screens show for `C/C(=N\NC(=O)CNc1cccc(C)c1)c1ccc(Br)s1`?
HCMV antiviral: -62*; Pf growth 48h: 8%; Pf growth 96h: inconclusive; Sm TGR inh: -15%; SARS PLpro yeast: -15%; HCV inhibitor: inconclusive

Results for OC(CN1CCOCC1)c1ccc(F)cc1 (stereo not drawn) ?
HCMV antiviral: -15; Pf growth 48h: 6%; Pf growth 96h: 0%; Sm TGR inh: -8%; SARS PLpro yeast: -1%; HCV inhibitor: 19%

Results for COc1ccc2nc3cc(Cl)ccc3c(Nc3cc(C(C)C)c(O)cc3C)c2c1 ?
HCMV antiviral: inconclusive; Pf growth 48h: 0.021µM*; Pf growth 96h: 0.066µM*; Sm TGR inh: -11%; SARS PLpro yeast: -6%; HCV inhibitor: 11µM*

How did Cc1ccc(CN=c2c([N+](=O)[O-])nn(-c3ccc4c(c3)OCCO4)n2O)cc1 do in these assays?
HCMV antiviral: 47; Pf growth 48h: 94%; Pf growth 96h: inconclusive; Sm TGR inh: -3%; SARS PLpro yeast: -89%; HCV inhibitor: inconclusive

What do the screens show for `Cc1ccc(C)c(N2CCN(C(=O)CCS(=O)(=O)c3ccc4c(c3)NC(=O)C(C)S4)CC2)c1` (stereo not drawn)?
HCMV antiviral: active; Pf growth 48h: inconclusive; Pf growth 96h: 0%; Sm TGR inh: 0%; SARS PLpro yeast: -3%; HCV inhibitor: 2.8µM*

What do the screens show for `N/C(=N\c1nc2c(c(=O)[nH]1)CCCC2)Nc1ccc(Oc2ccccc2)cc1`?
HCMV antiviral: inconclusive; Pf growth 48h: inconclusive; Pf growth 96h: 8.3µM*; Sm TGR inh: 4%; SARS PLpro yeast: 0%; HCV inhibitor: 5%

Screens (PubChem BioAssay)
